Screens (PubChem)
LAP4-GFP MLPCN: yeast TOR pathway LAP4-GFP modulation | S. cerevisiae LAP4-GFP multiplex, flow cytometry GFP, 3 h; median GFP as percent of DMSO wells | GFP response vs DMSO, % at 10 µM | hit rate 0.34% among 320,000;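 active = GFP response vs DMSO above a set limit, about the screen mean plus 3 SD, cut at about 150% in these data; inconclusive = under 70 cell events counted for the yeast strain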
AGP1 TOR yeast: modulators of TOR pathway AGP1-GFP in S. cerevisiae | hit rate 0.02% among 320,000 | GFP response vs DMSO, % at 10 µM | S. cerevisiae AGP1-GFP multiplex flow cytometry, 3 h; GFP as percent of DMSO wells | AID 2066;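 active = GFP response relative to DMSO above a set limit, near screen average plus 3 SD, cut at about 150% in these data; inconclusive = fewer than 70 cells counted for the yeast strain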;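 also: median GFP channel fluorescence of the gated AGP1 strain per well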
CIT2 TOR yeast: modulators of TOR pathway CIT2-GFP in S. cerevisiae | AID 2029 | hit rate 0.065% among 320,000 | S. cerevisiae CIT2-GFP strain, flow cytometry, 3 h; 100 means same as DMSO wells | GFP response vs DMSO, % at 10 µM;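 active = GFP response relative to DMSO above a set limit, near the screen mean plus 3 SD, cut at about 150% in these data; inconclusive = Fewer than 70 cells measured for a yeast strain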;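 also: ratio of well median GFP fluorescence to mean of DMSO wells on the plate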
MEP2-GFP yeast: alters MEP2-GFP fluorescence in TOR pathway yeast screen | hit rate 0.51% among 330,000 | AID 2016 | GFP response vs DMSO, % at 10 µM | S. cerevisiae MEP2-GFP strain, flow cytometry GFP, 3 h; 100% = DMSO control level;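 active = GFP response versus DMSO above a set limit, roughly screen mean plus 3 SD, cut at about 180% in these data; inconclusive = fewer than 70 cells counted for a yeast strain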;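 also: median GFP fluorescence of the barcode-gated MEP2-GFP cells per well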
RPL19A TOR yeast: modulators of TOR pathway RPL19A-GFP in S. cerevisiae. percent response vs DMSO, % at 10 µM. S. cerevisiae RPL19A-GFP strain, flow cytometry, 3 h; hits give low values. hit rate 0.3% among 330,000;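 active = percent response vs DMSO below 50%; inconclusive = fewer than 70 events counted for the yeast strain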;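 also: median channel GFP fluorescence of the barcoded RPL19A-GFP strain; ratio of sample median GFP to plate DMSO average so 100% = DMSO; lower means less RPL19A-GFP as with rapamycin TOR inhibition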
Active calls of the source: *; ? = inconclusive; . = no result given; [ ] = dose if it differs, or a comment. Hits are enriched below; roughly 0.93% of the tested compounds scored in any of these assays.

SMILES	LAP4-GFP MLPCN	AGP1 TOR yeast	CIT2 TOR yeast	MEP2-GFP yeast	RPL19A TOR yeast
COc1ccc(NS(=O)(=O)c2cccc3ccccc23)cc1	183*	96	87	93	71
Cc1cc(C)c(S(=O)(=O)c2cccc(C)c2C)c(=O)[nH]1	74	16	?	387*[may fluoresce violet]	54
C/C(Cl)=C/CN1C(=O)C2C3C=CC(C3)C2C1=O (stereo not given)	110	?	?	247*[may fluoresce violet]	25*[may fluoresce violet]
Cc1ccc(CNC(=O)c2nccnc2C(=O)O)cc1	105	95	88	105	103
CC(NC(=O)CCc1ccccc1)c1ccc2c(c1)OCO2 (stereo not given)	90	108	94	101	102
CCn1c(SCC(=O)NC2CC2)nnc1-c1csc(C)c1	104	108	112	123	108
COc1cccc(N=Nc2ccc3cccnc3c2O)c1	166*	105	146	112	99
N#CC1=C(N)C2=C(N3CCCCC3)CCCC2C1(C#N)C#N (stereo not given)	110	93	99	115	99
O=C(Nc1c2c(nn1-c1ccccc1)CS(=O)C2)c1ccco1 (stereo not given)	168*	113	82	90	77
Cc1cccc(NC(=O)CS(=O)(=O)c2cn(CC(=O)N3CCOCC3)c3ccccc23)c1	70	?	?	187*[may fluoresce violet]	43*[may fluoresce violet]
COc1ccc(NC(=O)CSCCc2ccccn2)cc1OC	107	104	104	99	97
COc1ccc(Nc2cnn(-c3nc4ccccc4s3)c(=O)c2Cl)cc1	103	18	69	181*	92
CC(=O)N(Cc1ccc(Cl)cc1)c1cnccn1	86	?	?	293*[may fluoresce violet]	57
CCn1c(O)c(N=NC(=O)CNc2cccc(C)c2)c2ccccc21	90	15	?	525*[may fluoresce violet]	74
CCOc1cc(/C=C2\N=C(C)OC2=O)cc(Br)c1OCC(=O)OC	188*	88	99	98	99
COC(=O)c1c(NC(=O)C(C)C)sc(C(=O)N2CCOCC2)c1C	95	101	114	105	104
C=CCN1C(=NC(=O)COc2ccc(Cl)cc2)SC2CS(=O)(=O)CC21 (stereo not given)	100	107	108	103	106
CC(=O)N/C(N)=N/c1nc2cc(C)ccc2o1	70	?	?	?	19*[may fluoresce violet]
CNC(=O)c1[nH]cnc1C(=O)Nc1ccccn1	430*[may fluoresce green]	154*[may fluoresce green]	435*[may fluoresce green]	622*[may fluoresce green]	155
O=C(C[C@@H]1C/C=C/CC[C@@H](Cc2ccc(F)cc2)C(=O)OC[C@H](Cc2ccccc2)NC1=O)N[C@H](CO)Cc1ccccc1	98	110	105	103	107
Cc1[nH]c2ccccc2c1C(c1ccccn1)N1CCC(C(N)=O)CC1 (stereo not given)	150*	79	79	84	85
COc1ccc(CCC(=O)Nc2nccs2)cc1OC	94	22	?	198*[may fluoresce violet]	47*[may fluoresce violet]
CCOC(=O)Cn1cc(C(=O)C(=O)N2CCOCC2)c2ccccc21	94	104	109	99	103
CC(C)Cn1c(=O)c(C(=O)NCc2ccc3c(c2)OCO3)c(O)c2ccccc21	?	?	?	?	29*[may fluoresce violet]
Cc1ccc(NCN2C(=O)C3C4C=CC(C4)C3C2=O)cc1 (stereo not given)	210*	142	125	165	74
SMILES	LAP4-GFP MLPCN	AGP1 TOR yeast	CIT2 TOR yeast	MEP2-GFP yeast	RPL19A TOR yeast
COC(=O)c1cc2c(=O)c3ccccc3oc2nc1/C=C/N(C)C	190*[may fluoresce violet]	38	?	572*[may fluoresce violet]	115
Cc1nnc(N2CCCC(C(=O)NCc3ccc(OC(C)C)cc3)C2)c2nn(-c3ccccc3)c(C)c12 (stereo not given)	62	?	?	253*[may fluoresce violet]	48*[may fluoresce violet]
NCCCn1c(C(=O)c2ccc(Cl)cc2)c2ccc([N+](=O)[O-])cc2[n+]1[O-]	113	96	100	112	105
CCOC(=O)C1CCN(C(=O)c2ccccc2NS(=O)(=O)c2ccc(F)cc2)CC1	99	103	105	105	106
CC(=O)c1ccccc1NC(=O)COC(=O)CSCC(=O)Nc1cc(C)on1	104	101	97	100	94
CC(C)C1N(C(N)=S)N=CC1(C)C (stereo not given)	.	.	.	664*[may fluoresce violet]	49*[may fluoresce violet]
O=C(NCCC(=O)N1CCN(S(=O)(=O)c2ccccc2F)CC1)Nc1ccccc1	99	99	98	97	98
CS(=O)(=O)Nc1cccc(C2=NN(S(C)(=O)=O)C(c3ccc4c(c3)OCO4)C2)c1 (stereo not given)	91	94	102	104	97
CC(C)c1c(O)nc(SCC(=O)N2CCCCC2)[nH]c1=O	81	17	?	241*[may fluoresce violet]	66
CC(=O)NC1(C(F)(F)F)C(=O)Nc2c1c(=O)[nH]c(=O)n2CCc1ccccc1 (stereo not given)	98	29	83	176*	51
Cn1c(=O)c2c(ncn2CC(=O)N2CCN(S(=O)(=O)c3ccccc3)CC2)n(C)c1=O	94	99	94	99	100
COc1ccc(-c2cc(CNC(=O)CN3CCN(C)CC3)on2)cc1	87	32	?	257*[may fluoresce violet]	.
CCOC(=O)N1CCN(C(=O)CSc2ccc(-c3ccc(OC)c(OC)c3)nn2)CC1	103	105	98	95	101
Cc1ccc(S(=O)(=O)N2CCCC2)s1	98	98	112	105	105
COc1ccc(Cl)cc1NC(=O)CN(C)S(=O)(=O)c1cccs1	54	?	?	201*[may fluoresce violet]	32*[may fluoresce violet]
CC1CCN(C(=O)CN2C(=O)C(C)(C)Oc3ccc(C(=O)NC(C)C)cc32)CC1	105	102	100	107	99
NC(=O)CCC(=O)N1CCCC(C(=O)c2ccc(C(F)(F)F)cc2)C1 (stereo not given)	96	99	97	97	97
COc1ccccc1C1c2ccc3ccccc3c2Oc2ncn(CCCO)c(=N)c21 (stereo not given)	75	?	?	352*[may fluoresce violet]	24*[may fluoresce violet]
Cc1sc2ncnc(N/N=C/c3cccc(O)c3)c2c1C	96	95	97	100	97
COC(=O)c1cc(CNC(=O)Cc2ccsc2)ccc1OC	97	84	?	298*[may fluoresce violet]	59
COc1ccc(NC(=O)CN2C(=O)NC(CC(C)C)C2=O)cc1S(=O)(=O)N1CCOCC1 (stereo not given)	98	99	98	97	100
O=c1c2sc(-c3ccccc3)cc2nc2n1CCCCC2	127	95	92	97	93
C=CCN(c1ccccc1)S(=O)(=O)c1cc2c(cc1C)NC(=O)CO2	102	97	97	101	92
CC1(c2ccc(Cl)cc2)NC(=O)N(CC(=O)Nc2ccc(N3CCCCC3)cc2)C1=O (stereo not given)	88	88	79	93	87
Cc1cc(=O)oc2cc(NC(=O)CCOc3ccccc3)ccc12	61	?	?	255*[may fluoresce violet]	38*[may fluoresce violet]
